Eight compounds from PubChem BioAssay (Tox21) can be followed below.

Several values for one entry are separate records, joined by “and”; a condition that tells them apart may be missing. Equal entries are not always repeated. Inconclusive results are not listed. More than one record can exist for a structure, and the calls need not agree. Activity calls are given as the source filed them. Unless noted, calls follow the shape of the dose curve; as a rule, active = well fitted curve in the direction sought with a large enough effect in the repeat runs; inconclusive = weak or mixed curves; inactive = no such curve, though single readings can be large; an effect the other way counts as inactive or inconclusive.

A short description of assay [1]: qHTS assay to test for compound auto fluorescence at 535 nm (green) in HEK293 cells (AID 720680). Also: % is scaled to controls: 0 for no effect and ±100 for the full control effect. On the technique in general: Quantitative high-throughput screening tests each substance at several concentrations.
The nature of assay [2]: qHTS assay to test for compound auto fluorescence at 460 nm (blue) in HEK293 cell free culture (AID 720681). Also: % is scaled to controls: 0 for no effect and ±100 for the full control effect. In short, it runs like this:
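Blue fluorescence (Ex 405/Em 460 nm, triamterene-equivalent) was read immediately after pin transfer of compound or DMSO into medium (DMEM, 10% FBS) without cells.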

Assay [3] is described as follows: qHTS assay to test for compound auto fluorescence at 590 nm (red) in HEK293 cell free culture (AID 720683). Also: % is scaled to controls: 0 for no effect and ±100 for the full control effect. In short, it runs like this:
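Red-channel autofluorescence of compounds in culture medium (DMEM, 10% FBS), no cells, measured at 540/590 nm. Rose Bengal sodium is the reference fluorophore for equivalence.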

Assay [4] is described as follows: qHTS assay to test for compound auto fluorescence at 590 nm (red) in HepG2 cell free culture (AID 720684). Also: % is scaled to controls: 0 for no effect and ±100 for the full control effect. In a few lines:
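Plate contents were MEM with 10% FBS plus test compound or DMSO, no cells. Fluorescence was recorded with 540 nm excitation and 590 nm emission.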

The nature of assay [5]: qHTS assay to test for compound auto fluorescence at 460 nm (blue) in HepG2 cell free culture (AID 720685). Also: % is scaled to controls: 0 for no effect and ±100 for the full control effect. In short, it runs like this:
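Compound (23 nL) or DMSO pinned into cell-free MEM with 10% FBS; blue fluorescence read at 405/460 nm excitation/emission, expressed as auto-fluorescence equivalency to triamterene.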

Assay [6] can be described thus: qHTS assay to test for compound auto fluorescence at 535 nm (green) in HepG2 cell free culture (AID 720686). Also: % is scaled to controls: 0 for no effect and ±100 for the full control effect.
Assay [7] in a line: qHTS assay to test for compound auto fluorescence at 460 nm (blue) in HepG2 cells (AID 720687). Also: % is scaled to controls: 0 for no effect and ±100 for the full control effect. In a few lines: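 Blue-channel autofluorescence (Ex/Em 405/460 nm, triamterene-equivalent) was measured after 1 hr compound exposure at 37 C, 5% CO2. Cells were HepG2, plated overnight at 37 C in MEM plus 10% FBS.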
Assay [8] addresses Glucocorticoid receptor (Homo sapiens) (UniProt P04150). The assay can be described thus: qHTS assay to identify small molecule agonists of the glucocorticoid receptor (GR) signaling pathway (AID 720691; active = well fitted activation curve with a large enough effect in the signal ratio in the repeat runs, not every such curve was filed as active; the % refers to the signal ratio; also: % is scaled to controls: 0 for no effect and ±100 for the full control effect). In short, it runs like this: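 Agonist mode in a HeLa line carrying a GRE-controlled beta-lactamase reporter. Compounds act for 18 h at 37 C before a 2 h room-temperature FRET substrate step and fluorescence reading.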

Assay [9] is described as follows: qHTS assay for identifying genotoxic compounds that show differential cytotoxicity against isogenic chicken DT40 cell lines with known DNA damage response pathways - wild type cell line (AID 743012). Also: nearly all actives have a fitted effect of over 60% in size. Also: potency is read from the fitted curve at half-maximal effect. In a few lines: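 Cells (DT40 wild type, 300/well) are treated with DMSO-dissolved compounds after a ~0.5 h pre-incubation and kept 40 h at 37 C/5% CO2. Viability is then measured by CellTiter-Glo luminescence following 30 min at room temperature.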

The nature of assay [10]: qHTS assay for identifying genotoxic compounds that show differential cytotoxicity against isogenic chicken DT40 cell lines with known DNA damage response pathways - Rev3 mutant cell line (AID 743014). Also: nearly all actives have a fitted effect of over 55% in size. Also: potency is read from the fitted curve at half-maximal effect.
Assay [11] in a line: qHTS assay for identifying genotoxic compounds that show differential cytotoxicity against isogenic chicken DT40 cell lines with known DNA damage response pathways - Rad54/Ku70 mutant cell line (AID 743015). Also: nearly all actives have a fitted effect of over 60% in size. Also: potency is read from the fitted curve at half-maximal effect.
Assay [12] concerns the target Androgen receptor (Homo sapiens) (UniProt P10275). The assay can be described thus: qHTS assay to identify small molecule antagonists of the androgen receptor (AR) signaling pathway (AID 743035; active = well fitted inhibition curve with a large enough effect in the signal ratio in the repeat runs, not every such curve was filed as active; the % refers to the signal ratio; also: potency is read from the fitted curve at half-maximal effect). In a few lines:
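Antagonism is scored as loss of R1881-driven beta-lactamase reporter expression in HEK293 cells carrying the reporter under a UAS element, after 16 h co-treatment at 37C and a 2 h room-temperature FRET substrate read.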

Assay [13] has the same target. The assay can be described thus: qHTS assay to identify small molecule agonists of the androgen receptor (AR) signaling pathway (AID 743036; active = well fitted activation curve with a large enough effect in the signal ratio in the repeat runs, with a control signal flat, not every such curve was filed as active; the % refers to the signal ratio; also: % is scaled to controls: 0 for no effect and ±100 for the full control effect). In short, it runs like this:
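AR-UAS-bla HEK293 cells, plated 4 h before dosing, were treated with compound for 16 h at 37C. beta-Lactamase reporter read after 2 h with LiveBLAzer B/G FRET substrate at room temperature.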

The target is the same in assay [14]. The assay can be described thus: qHTS assay to identify small molecule agonists of the androgen receptor (AR) signaling pathway using the MDA cell line (AID 743040; also: % is scaled to controls: 0 for no effect and ±100 for the full control effect; nearly all actives have a fitted effect of over 20% in size). In short, it runs like this: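 After a 5 h incubation at 37C and 0% CO2, MDA-kb2 reporter cells were dosed with compounds in DMSO and kept 16 h under the same conditions. Luciferase activity was then read as luminescence with ONE-Glo.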

Assay [15] in a line: qHTS assay to identify small molecule antagonists of the androgen receptor (AR) signaling pathway using the MDA cell line - cell viability counter screen (AID 743041; also: % is scaled to controls: 0 for no effect and ±100 for the full control effect; nearly all actives have a fitted effect of over 45% in size). In short, it runs like this: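 R1881-driven MDA-kb2 AR-luc cells, 3,000/well, were dosed with library compounds for 16 h; cell health came from CellTiter-Fluor fluorescence in the reporter wells.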
Assay [16] in a line: qHTS assay to identify small molecule antagonists of the glucocorticoid receptor (GR) signaling pathway - cell viability counter screen (AID 720693). Also: % is scaled to controls: 0 for no effect and ±100 for the full control effect; nearly all actives have a fitted effect of over 55% in size.
A short description of assay [17]: qHTS assay to identify small molecule antagonists of the androgen receptor (AR) signaling pathway - cell viability counter screen (AID 743033; also: % is scaled to controls: 0 for no effect and ±100 for the full control effect; nearly all actives have a fitted effect of over 45% in size).
Assay [18] concerns the target Androgen receptor (Homo sapiens) (UniProt P10275). The experiment in a line: qHTS assay to identify small molecule antagonists of the androgen receptor (AR) signaling pathway using the MDA cell line (AID 743042; also: % is scaled to controls: 0 for no effect and ±100 for the full control effect; nearly all actives have a fitted effect of over 55% in size). In a few lines:
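Antagonist mode: compounds plus R1881 agonist added to MDA-kb2 AR-luc cells, incubated 16 h at 37C. Luciferase reporter luminescence quantified, with multiplexed CellTiter-Fluor readout for cell viability.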

The target in assay [19] is Glucocorticoid receptor (Homo sapiens) (UniProt P04150). The assay can be described thus: qHTS assay to identify small molecule antagonists of the glucocorticoid receptor (GR) signaling pathway (AID 720692; active = well fitted inhibition curve with a large enough effect in the signal ratio in the repeat runs, not every such curve was filed as active; the % refers to the signal ratio; also: % is scaled to controls: 0 for no effect and ±100 for the full control effect). In short, it runs like this: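 Cells plated, rested 4 h at 37 C/5% CO2; compounds in DMSO pin-transferred; dexamethasone added to 5 nM final; 18 h at 37 C; B/G FRET substrate added, 2 h room temperature; fluorescence measured.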

Assay [20] can be described thus: qHTS assay to test for compound auto fluorescence at 535 nm (green) in HEK293 cell free culture (AID 720682). Also: % is scaled to controls: 0 for no effect and ±100 for the full control effect. In a few lines: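 Green-label autofluorescence (485 nm excitation, 535 nm emission) measured on compound added to cell-free culture medium (DMEM, 10% FBS). Output is expressed relative to fluorescein.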

Chain of Glucocorticoid receptor (Homo sapiens) (P04150 whole entry, looked up): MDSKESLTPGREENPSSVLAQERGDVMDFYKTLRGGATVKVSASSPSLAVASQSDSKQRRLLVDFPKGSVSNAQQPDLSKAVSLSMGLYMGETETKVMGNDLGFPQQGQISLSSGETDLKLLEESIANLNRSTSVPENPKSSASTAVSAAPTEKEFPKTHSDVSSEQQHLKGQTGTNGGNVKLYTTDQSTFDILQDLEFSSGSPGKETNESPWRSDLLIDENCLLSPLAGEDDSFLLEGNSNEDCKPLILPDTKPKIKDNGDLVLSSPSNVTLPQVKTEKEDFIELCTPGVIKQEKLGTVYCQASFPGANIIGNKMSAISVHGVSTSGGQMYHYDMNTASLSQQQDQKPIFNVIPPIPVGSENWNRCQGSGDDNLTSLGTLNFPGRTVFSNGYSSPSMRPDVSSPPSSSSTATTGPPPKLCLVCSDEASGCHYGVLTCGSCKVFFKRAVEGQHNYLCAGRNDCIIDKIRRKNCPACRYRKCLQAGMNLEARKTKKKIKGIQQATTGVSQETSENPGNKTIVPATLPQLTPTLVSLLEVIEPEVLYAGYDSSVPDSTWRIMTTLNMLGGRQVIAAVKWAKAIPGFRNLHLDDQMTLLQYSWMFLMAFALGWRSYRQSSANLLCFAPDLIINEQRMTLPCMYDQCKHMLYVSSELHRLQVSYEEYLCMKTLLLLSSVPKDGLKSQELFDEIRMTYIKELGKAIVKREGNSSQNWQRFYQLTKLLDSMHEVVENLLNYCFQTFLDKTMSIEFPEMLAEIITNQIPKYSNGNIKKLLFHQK
Chain of Androgen receptor (Homo sapiens) (P10275 whole entry, looked up): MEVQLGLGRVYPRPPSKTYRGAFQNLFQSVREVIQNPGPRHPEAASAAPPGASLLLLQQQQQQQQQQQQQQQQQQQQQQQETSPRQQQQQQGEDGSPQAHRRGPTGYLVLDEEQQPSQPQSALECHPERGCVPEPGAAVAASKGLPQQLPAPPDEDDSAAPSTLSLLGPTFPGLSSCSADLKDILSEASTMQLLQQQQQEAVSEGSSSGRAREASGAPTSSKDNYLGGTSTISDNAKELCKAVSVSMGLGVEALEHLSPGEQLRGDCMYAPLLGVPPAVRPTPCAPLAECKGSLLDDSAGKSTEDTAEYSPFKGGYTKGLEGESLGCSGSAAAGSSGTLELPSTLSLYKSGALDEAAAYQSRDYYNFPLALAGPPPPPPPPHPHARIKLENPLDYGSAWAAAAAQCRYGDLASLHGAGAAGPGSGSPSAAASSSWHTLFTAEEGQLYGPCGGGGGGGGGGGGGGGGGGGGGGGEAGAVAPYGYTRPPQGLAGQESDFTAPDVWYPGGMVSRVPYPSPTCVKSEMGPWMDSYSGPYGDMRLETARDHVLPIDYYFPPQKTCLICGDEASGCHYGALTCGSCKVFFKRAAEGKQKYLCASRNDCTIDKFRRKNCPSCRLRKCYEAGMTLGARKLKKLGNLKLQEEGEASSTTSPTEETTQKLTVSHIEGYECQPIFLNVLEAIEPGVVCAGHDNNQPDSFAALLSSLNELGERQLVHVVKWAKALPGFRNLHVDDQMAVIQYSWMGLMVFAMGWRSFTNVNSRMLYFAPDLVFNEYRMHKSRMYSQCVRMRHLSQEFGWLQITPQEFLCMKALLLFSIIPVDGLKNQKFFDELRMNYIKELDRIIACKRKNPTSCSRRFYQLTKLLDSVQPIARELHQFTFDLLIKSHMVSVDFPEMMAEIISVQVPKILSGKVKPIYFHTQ

With `CC(C)(C)c1cc(O)c(C(C)(C)C)cc1O`, the result in assay [1], in assay [3], in [4], in assay [6] and in assay [13] was inactive. Besides, the Potency entry in assay [2], in assay [5], in assay [7], in [8], in [14] and in assay [15] was “inactive” each time. Also, the Potency in assay [9] is 12.2 µM (active); in assay [10], 13.7 µM (active); in assay [11] it was 13.7 µM (active); in assay [12], 43.6 µM (active).

On to `CCCOc1ccc2nc(NC(=O)OC)[nH]c2c1`, for which the result in [1], in assay [3], in [4] and in assay [6] was inactive. For the same compound, the Potency entry in assay [2], in [5], in [7], in [16], in assay [17] and in assay [14] was “inactive” each time. For the same compound, the Potency entry in assay [15] and in [18] was “inactive” throughout. In addition, the Potency in assay [9] was 0.237 µM (active); in [10], 0.237 µM (active); in [11], 0.335 µM (active).

Consider `NC[C@H]1O[C@H](O[C@H]2[C@H](O)[C@@H](O[C@H]3O[C@H](CO)[C@@H](O)[C@H](N)[C@H]3O)[C@H](N)C[C@@H]2N)[C@H](O)[C@@H](O)[C@@H]1O`, for which the fluorescence, % of fluorescein in [1] was -0.0192% [at 18.6 µM] (inactive) and 0.0982% [at 3.72 µM] (inactive). Also, the fluorescence, % of fluorescent control in assay [2] was 0.0354% [at 18.6 µM] (inactive) and -0.129% [at 3.72 µM] (inactive); in assay [3] it was 0.0769% [at 18.6 µM] (inactive) and -0.256% [at 3.72 µM] (inactive); in assay [5], -0.077% [at 18.6 µM] (inactive) and 0.036% [at 3.72 µM] (inactive); in assay [7], 0.0301% [at 18.6 µM] (inactive) and -0.0315% [at 3.72 µM] (inactive). Also, the fluorescence, % of Rose Bengal in assay [4] is -0.276% [at 18.6 µM] (inactive) and 0.0159% [at 3.72 µM] (inactive). In addition, the fluorescence, % of fluorescein control in assay [6] was -0.0088% [at 18.6 µM] (inactive) and 0.0013% [at 3.72 µM] (inactive). Also, the Potency result in [8], in assay [19], in [16], in assay [9], in assay [10] and in [15] was “inactive” in each case. For the same compound, the Potency entry in assay [11] was “inactive and 1.89 µM (active)”.

`Cc1cc(CC(=O)O)c(C)n1-c1ccc(Cl)cc1`: the result in assay [1], in assay [3], in assay [4] and in assay [6] was inactive. In addition, the Potency entry in assay [2], in assay [5], in assay [7], in assay [8], in assay [16] and in [17] was “inactive” in each case. Also, the Potency entry in [15] is “inactive”. The results for the Potency in [9] and in assay [10] were 26.6 µM (active) and 33.5 µM (active), respectively.

In the case of `O=C(O)c1cccc(N(Cc2cccnc2)c2ccc(OC(F)F)c(OC(F)F)c2)c1`, the call in assay [1], in assay [20], in [3], in assay [4] and in [6] was inactive. The Potency result in assay [2], in assay [5], in [7], in assay [16], in assay [17] and in assay [14] was “inactive” each time. Moreover, in assay [15], the Potency result is “inactive”.

As for `CCCCCCCCCCCCCCCCCBr`, the fluorescence, % of fluorescein in assay [1] was 0.0114% [at 18.6 µM] (inactive). The fluorescence, % of fluorescent control in assay [2] is -0.0559% [at 18.6 µM] (inactive); in [3], -0.288% [at 18.6 µM] (inactive); in [5], 0.0584% [at 18.6 µM] (inactive); in [7], 0.0228% [at 18.6 µM] (inactive). Moreover, in assay [4], the fluorescence, % of Rose Bengal was 0.0382% [at 18.6 µM] (inactive). Also, the fluorescence, % of fluorescein control in assay [6] is 0.134% [at 18.6 µM] (inactive). Further, the Potency entry in assay [8], in assay [19], in [16], in assay [9], in [10] and in assay [11] was “inactive” each time. In addition, the Potency result in assay [17] and in assay [15] was “inactive” throughout.

On to `CCC(=O)OC(C)(C)C1CC=C(C)CC1` (stereo not drawn), for which the result in [1], in assay [20], in assay [3], in assay [4] and in assay [6] was inactive. Further, the Potency entry in assay [2], in assay [5], in assay [7], in assay [16], in assay [17] and in assay [15] was “inactive” throughout. In assay [10], the Potency is 48.6 µM (active).

On to `CC(C)(C)C(=O)OCOP(=O)(COCCn1cnc2c(N)ncnc21)OCOC(=O)C(C)(C)C`, for which the compound was called inactive in assay [1], in [3], in assay [4] and in assay [6]. Besides, the Potency entry in assay [2], in [5], in assay [7], in assay [8], in [19] and in assay [16] was “inactive” each time. The Potency result in [17] and in assay [15] was “inactive” throughout.
